Counter-ions that a name gives are not always drawn.
Columns and labels:
Conditions in all cases: incubation time: 27 h, anaerobic, 37 °C;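 for the amine columns active = adjusted P below 0.05 in both replicates with a change the same way and a mean fold change under 0.8 or over 1.25; inactive = the rest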
[1] = tested on: Clostridium sporogenes DSM 1664; experiment: growth (OD595) fold change vs plate DMSO controls (fold change (ratio)); higher = more growth
Method in brief: (§1)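 After 27 h at 37 °C under anaerobic conditions, 96-well cultures in mGAM were shaken and read at 595 nm. The readings were blank-subtracted, corrected for compound background using 20 µM compound solutions in water, and converted to OD with a calibration factor of 5. Growth is defined as the fold change over the median of DMSO controls on each plate. Fold changes above 1.5 were set to NA, and each value is the mean of 2 biological replicates.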

[2] = tested on: Escherichia coli IAI1; experiment: as above
Method in brief: as §1

[3] = tested on: Klebsiella aerogenes DSM 30053; experiment: as above
Method in brief: as §1

[4] = tested on: Ruminococcus gnavus DSM 108212; experiment: as above
Method in brief: as §1

[5] = tested on: Klebsiella aerogenes DSM 30053; experiment: fold change of Histamine concentration vs plate DMSO controls (fold change (ratio)); higher = more amine produced, active = hit call of the paper (significant change in both replicates, either direction)
Method in brief: (§2)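 Extracts of whole anaerobic mGAM cultures were analysed for amines by LC–triple-quadrupole MS with dynamic MRM and external calibration curves, with drift corrected within batch. Four gut strains were grown at 37 °C for 27 h in 80 µL wells with compounds at 20 µM final, sweeteners at 50 µM final. Each value expresses fold change over plate DMSO controls. The average of 2 biological replicates is shown.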

[6] = tested on: Clostridium sporogenes DSM 1664; experiment: fold change of Tryptamine concentration vs plate DMSO controls (fold change (ratio)); higher = more amine produced, active = hit call of the paper (significant change in both replicates, either direction)
Method in brief: as §2

[7] = tested on: Ruminococcus gnavus DSM 108212; experiment: as above
Method in brief: as §2

[8] = tested on: Escherichia coli IAI1; experiment: fold change of Putrescine concentration vs plate DMSO controls (fold change (ratio)); higher = more amine produced, active = hit call of the paper (significant change in both replicates, either direction)
Method in brief: as §2

[9] = tested on: Klebsiella aerogenes DSM 30053; experiment: as above
Method in brief: as §2

[10] = tested on: Escherichia coli IAI1; experiment: fold change of Cadaverine concentration vs plate DMSO controls (fold change (ratio)); higher = more amine produced, active = hit call of the paper (significant change in both replicates, either direction)
Method in brief: as §2

[11] = tested on: Klebsiella aerogenes DSM 30053; experiment: as above
Method in brief: as §2

[12] = tested on: Ruminococcus gnavus DSM 108212; experiment: fold change of 2-Phenylethylamine concentration vs plate DMSO controls (fold change (ratio)); higher = more amine produced, active = hit call of the paper (significant change in both replicates, either direction)
Method in brief: as §2

SMILES	growth [1]	growth [2]	growth [3]	growth [4]	fold change of Histamine concentration [5]	fold change of Tryptamine concentration [6]	fold change of Tryptamine concentration [7]	fold change of Putrescine concentration [8]	fold change of Putrescine concentration [9]	fold change of Cadaverine concentration [10]	fold change of Cadaverine concentration [11]	fold change of 2-Phenylethylamine concentration [12]
CCOC(N)=O [Urethane] (20 µM)	0.952	1.05	1.04	1.08	1.03 (inactive)	0.944 (inactive)	0.961 (inactive)	1.02 (inactive)	1.05 (inactive)	1.03 (inactive)	1.03 (inactive)	0.926 (inactive)
NCCCC(O)(P(=O)(O)O)P(=O)(O)O [Alendronate sodium] (20 µM)	1.08	1.04	1.1	1.03	0.858 (inactive)	1.1 (inactive)	1.05 (inactive)	0.992 (inactive)	0.947 (inactive)	1.01 (inactive)	1.01 (inactive)	1.05 (inactive)
N/C(=N\C(=O)c1nc(Cl)c(N)nc1N)NCc1ccccc1 [Benzamil hydrochloride] (20 µM)	0.787	0.962	0.958	0.861	0.932 (inactive)	1.03 (inactive)	0.961 (inactive)	0.807 (inactive)	0.965 (inactive)	1.48 (inactive)	0.991 (inactive)	0.936 (inactive)
CC1(C)S[C@@H]2[C@H](NC(=O)[C@H](N)c3ccccc3)C(=O)N2[C@H]1C(=O)OC1OC(=O)c2ccccc21 (stereo partly drawn) [Talampicillin hydrochloride] (20 µM)	0	0.00609	0.378	0.146	0.797 (active)	0.0102 (active)	0.0823 (active)	0.252 (active)	0.971 (inactive)	0.867 (inactive)	1.13 (inactive)	0.0586 (active)
CC(C(=O)O)c1ccc2c(c1)Cc1cccnc1O2 (stereo not drawn) [Pranoprofen] (20 µM)	1.01	1.06	1.03	0.92	0.978 (inactive)	0.985 (inactive)	0.95 (inactive)	0.95 (inactive)	1.01 (inactive)	0.993 (inactive)	1.01 (inactive)	0.94 (inactive)
CNCCC=C1c2ccccc2C=Cc2ccccc21 [Norcyclobenzaprine] (20 µM)	1.1	1.02	1.01	1.09	0.997 (inactive)	0.985 (inactive)	0.939 (inactive)	1 (inactive)	0.993 (inactive)	1.02 (inactive)	0.994 (inactive)	0.935 (inactive)
O=C1NS(=O)(=O)c2ccccc21 [Saccharin] (50 µM)	0.975	1.02	0.976	1.11	1.01 (inactive)	1.02 (inactive)	1 (inactive)	1.05 (inactive)	1.01 (inactive)	1.06 (inactive)	0.996 (inactive)	1.02 (inactive)
CCOc1ccc(NC(C)=O)cc1 [Phenacetin] (20 µM)	1.11	1.02	1.01	1.3	1.03 (inactive)	0.966 (inactive)	0.999 (inactive)	1.07 (inactive)	1.02 (inactive)	0.997 (inactive)	1.01 (inactive)	0.992 (inactive)
CCCCCCCCc1c(CC)nc2ncnn2c1N (20 µM)	1.11	1.05	1.04	1.16	0.991 (inactive)	1.03 (inactive)	0.997 (inactive)	1.01 (inactive)	1.01 (inactive)	1.04 (inactive)	1.01 (inactive)	0.968 (inactive)
CN1CCC(=C2c3ccccc3Sc3ccccc32)CC1 [Pimethixene maleate] (20 µM)	1.13	0.985	0.967	1.26	1.02 (inactive)	1.01 (inactive)	0.87 (inactive)	0.974 (inactive)	0.991 (inactive)	1.02 (inactive)	0.993 (inactive)	0.865 (inactive)
COc1cc(NC(C)CCCN)c2ncccc2c1 (stereo not drawn) [Primaquine diphosphate] (20 µM)	1.08	1.02	1.07	0.905	0.851 (inactive)	1.03 (inactive)	1.07 (inactive)	1.03 (inactive)	0.943 (inactive)	1 (inactive)	1.02 (inactive)	1.09 (inactive)
CCCNCC(O)COc1ccccc1C(=O)CCc1ccccc1 (stereo not drawn) [Propafenone hydrochloride] (20 µM)	1.01	0.96	1.12	0.759	0.848 (inactive)	1.01 (inactive)	1.03 (inactive)	0.987 (inactive)	0.99 (inactive)	1.05 (inactive)	1.02 (inactive)	1.06 (inactive)
CN1Cc2c(N)cccc2C(c2ccccc2)C1 (stereo not drawn) [Nomifensine maleate] (20 µM)	1.07	0.982	1.01	1.1	0.994 (inactive)	0.989 (inactive)	1.04 (inactive)	0.989 (inactive)	1.01 (inactive)	0.935 (inactive)	1.02 (inactive)	0.992 (inactive)
O=C1Nc2ccccc2C1(c1ccc(O)cc1)c1ccc(O)cc1 [Oxyphenisatin] (20 µM)	1.19	1.05	1	0.994	1.03 (inactive)	0.982 (inactive)	0.935 (inactive)	1.04 (inactive)	1 (inactive)	1.01 (inactive)	0.999 (inactive)	0.89 (inactive)
Cc1cc(CC(=O)O)n(C)c1C(=O)c1ccc(Cl)cc1 [Zomepirac sodium salt] (20 µM)	1.21	0.969	0.981	1.13	1.05 (inactive)	0.971 (inactive)	0.972 (inactive)	1.04 (inactive)	1.01 (inactive)	1.01 (inactive)	0.984 (inactive)	0.968 (inactive)
CC(=O)Oc1cc(C(F)(F)F)ccc1C(=O)O [Triflusal] (20 µM)	1.01	0.971	0.952	0.878	1 (inactive)	1.03 (inactive)	1.01 (inactive)	1.04 (inactive)	0.97 (inactive)	0.988 (inactive)	0.992 (inactive)	1.02 (inactive)
CCCc1nn(C)c2c(=O)[nH]c(-c3cc(S(=O)(=O)N4CCN(C)CC4)ccc3OCC)nc12 [Sildenafil] (20 µM)	1.23	1.01	1.02	1.14	0.993 (inactive)	1.06 (inactive)	1.15 (inactive)	0.921 (inactive)	0.98 (inactive)	0.87 (inactive)	1.04 (inactive)	1.24 (inactive)
O=C(O)CCCC[C@@H]1SC[C@@H]2NC(=O)N[C@@H]21 [Biotin] (20 µM)	1.02	0.975	0.981	1.12	1.02 (inactive)	0.954 (inactive)	1.03 (inactive)	0.982 (inactive)	1.02 (inactive)	1.01 (inactive)	0.997 (inactive)	1.06 (inactive)
CCN(CC)C(=O)/C(C#N)=C/c1cc(O)c(O)c([N+](=O)[O-])c1 [Entacapone] (20 µM)	0.868	0.974	1.06	1.07	1.01 (inactive)	0.961 (inactive)	0.929 (inactive)	0.993 (inactive)	1.03 (inactive)	0.977 (inactive)	0.995 (inactive)	0.896 (inactive)
C/C(=C(\CCOP(=O)(O)O)SC(=O)c1ccccc1)N(C=O)Cc1cnc(C)nc1N [Benfotiamine] (20 µM)	0.989	0.98	1.03	1.05	0.984 (inactive)	1.01 (inactive)	0.96 (inactive)	0.942 (inactive)	1 (inactive)	1.04 (inactive)	1 (inactive)	0.959 (inactive)
C[C@]12CC[C@H]3[C@@H](CCC4=CC(=O)CC[C@@]43C)[C@@H]1CC[C@@H]2C(=O)CO [Deoxycorticosterone] (20 µM)	1.18	1.09	1.02	1.11	0.959 (inactive)	0.963 (inactive)	1.03 (inactive)	1.25 (inactive)	0.962 (inactive)	0.96 (inactive)	1.03 (inactive)	1.06 (inactive)
CCCSS/C(CCO)=C(/C)N(C=O)Cc1cnc(C)nc1N [Prosultiamine] (20 µM)	0.945	1.01	0.993	0.919	0.951 (inactive)	1.09 (inactive)	1.09 (inactive)	0.949 (inactive)	0.98 (inactive)	0.958 (inactive)	0.984 (inactive)	1.16 (inactive)
CC(=O)[C@@]12O[C@](C)(c3ccccc3)O[C@@H]1C[C@H]1[C@@H]3CCC4=CC(=O)CC[C@]4(C)[C@H]3CC[C@@]12C [Algestone acetophenide] (20 µM)	1.03	1.22	0.998	1.13	1.03 (inactive)	0.919 (inactive)	1.08 (inactive)	1.3 (inactive)	1.01 (inactive)	0.955 (inactive)	1 (inactive)	1.1 (inactive)
C[C@H](CC[C@@H](O[C@@H]1O[C@H](CO[C@@H]2O[C@H](CO)[C@@H](O)[C@H](O)[C@H]2O)[C@@H](O)[C@H](O)[C@H]1O[C@@H]1O[C@H](CO)[C@@H](O)[C@H](O)[C@H]1O)C(C)(C)O)[C@H]1CC[C@@]2(C)[C@@H]3CC=C4[C@@H](CC[C@H](O[C@@H]5O[C@H](CO[C@@H]6O[C@H](CO)[C@@H](O)[C@H](O)[C@H]6O)[C@@H](O)[C@H](O)[C@H]5O)C4(C)C)[C@]3(C)[C@H](O)C[C@]12C [Mogroside V] (50 µM)	0.958	0.906	1	1.22	1.03 (inactive)	1.12 (inactive)	0.979 (inactive)	0.939 (inactive)	1 (inactive)	1.11 (inactive)	1.02 (inactive)	0.964 (inactive)
